From PubChem BioAssay
In the library only some 2.8% were active in any assay of this set; here they are far more common.
MsrA inh: bovine MsrA inhibition | purified bovine MsrA, absorbance read-out | inhibition, % at 15.5 µM | 360,000 tested, 0.75% active | AID 651718; in the data active means inhibition above about 4.5%
bovine MsrA act: activators of bovine methionine sulfoxide reductase A | purified bovine MsrA, absorbance read-out | AID 602163 | 360,000 tested, 0.3% active | activation, % at 10.6 µM; in the data active means activation above about 7.5%
HGIII-sPLA2 inh: Inhibits HGIII-sPLA2 liposome hydrolysis, primary screen; Q9NZ20; QFRET BODIPY PC-A2 liposome hydrolysis, fluorescence; inhibition, % at 12.2 µM; 370,000 tested, 0.56% active; AID 743126;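 active means inhibition above mean plus 3 SD of compounds lying within the high and low control bounds, cut at about 19% in these data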
Target sequence (Q9NZ20 whole entry, looked up): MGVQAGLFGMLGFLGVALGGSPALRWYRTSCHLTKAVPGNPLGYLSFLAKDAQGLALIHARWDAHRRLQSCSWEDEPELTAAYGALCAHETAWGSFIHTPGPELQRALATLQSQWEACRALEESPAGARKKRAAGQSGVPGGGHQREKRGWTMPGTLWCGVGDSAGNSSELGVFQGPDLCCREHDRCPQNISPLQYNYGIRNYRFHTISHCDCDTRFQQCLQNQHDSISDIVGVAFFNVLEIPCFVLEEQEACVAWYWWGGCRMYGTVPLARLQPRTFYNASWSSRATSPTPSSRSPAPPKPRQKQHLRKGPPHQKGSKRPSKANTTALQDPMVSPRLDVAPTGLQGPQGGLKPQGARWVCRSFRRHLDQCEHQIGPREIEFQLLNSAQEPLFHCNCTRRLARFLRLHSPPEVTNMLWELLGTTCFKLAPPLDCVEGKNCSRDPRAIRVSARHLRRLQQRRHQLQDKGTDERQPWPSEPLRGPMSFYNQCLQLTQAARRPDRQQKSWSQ
rCAG RNA binder: binds r(CAG) RNA repeats; r(CAG) RNA repeat, TO-PRO-1 dye displacement fluorescence; inhibition, % at 3 µM; 370,000 tested, 1.3% active; AID 651821;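 active means inhibition above the plate cutoff, the mean of all test compounds on that plate plus 3 SD, cut at about 35% in these data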;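 further: higher means more dye released from RNA so lower well fluorescence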
rCAG bind conf: r(CAG) RNA repeat binding, confirmation; shares compounds with rCAG RNA binder; TO-PRO-1 dye displacement fluorescence; inhibition, % at 3 µM; 4,300 tested, 70% active; AID 652065;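 active means inhibition above a per-plate cutoff, the mean inhibition of sample wells plus 3 SD, cut at about 35% in these data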;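 further: loss of TO-PRO-1 fluorescence as compound displaces dye from 1x1 AA loop RNA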
dCAG dye counter: DNA CAG dye complex inhibition counter-screen | d(CAG) DNA oligo TO-PRO-1 dye displacement, fluorescence | shares compounds with rCAG RNA binder | inhibition, % at 3 µM | 4,300 tested, 94% active;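 active means inhibition above its plate's cutoff, the mean test-well inhibition plus 3 SD, cut at about 4.8% in these data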;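 further: hits displace the dye from DNA and so lower well fluorescence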
dCAG dye DR: DNA CAG dye complex inhibition, dose response counter-screen | DNA CAG/GTC duplex TO-PRO-1 dye displacement fluorescence | AID 686960 | shares compounds with rCAG RNA binder | IC50, µM | 250 tested, 20% active; in the data active means IC50 below about 10 µM
Of the large screens only hits and unclear results are named; the others gave an inactive call (follow-up assays come after a bar, where shown).

O=C(/C=C/c1ccco1)NC(=S)Nc1cccc(-c2nc3ccccc3o2)c1	rCAG RNA binder 35.0 | rCAG bind conf inactive | dCAG dye counter 12.7
S=c1[nH]nc(COc2ccccc2)n1/N=C/c1ccccc1Br	rCAG RNA binder 38.4 | rCAG bind conf 38.2 | dCAG dye counter 8.4
CCC(Oc1ccccc1)C(=O)Nc1ccc(S(=O)(=O)Nc2cnc3ccccc3n2)cc1 (stereo not drawn)	rCAG RNA binder 58.3 | rCAG bind conf 45.9 | dCAG dye counter 13.2
Cc1ccc(S(=O)(=O)NC(=O)Cn2nnc(-c3ccccc3)c2COc2ccc3ccccc3c2)cc1	rCAG RNA binder 79.9 | rCAG bind conf 85.6 | dCAG dye counter 49.9
CC(=O)c1ccc(OCc2c(-c3ccccc3)nnn2CC(=O)NS(=O)(=O)c2ccccc2C)cc1	rCAG RNA binder 52.0 | rCAG bind conf 48.8 | dCAG dye counter 14.2
Nc1[nH]n2c(=O)cc(-c3ccccc3)nc2c1N=Nc1ccc(S(N)(=O)=O)cc1	rCAG RNA binder 44.4 | rCAG bind conf inactive | dCAG dye counter 5.5
Cc1cc(SC#N)cc(C)c1NC(=O)CCl	none
CCCCCCCCCCCCCCCCCCNc1ccn(C2OC(COP(=O)(O)OCC3OC(n4cc(F)c(=O)[nH]c4=O)CC3O)C(O)C2O)c(=O)n1 (stereo not drawn)	rCAG RNA binder 55 | rCAG bind conf 61 | dCAG dye counter 36
CCC(C)(C)C1CCc2nc3ccccc3c(C(=O)OC(C)C(=O)Nc3c(C)n(C)n(-c4ccccc4)c3=O)c2C1 (stereo not drawn)	none
Cc1nc2cc(NC(=O)N3CCN(c4ccccn4)CC3)ccc2o1	none
O=C(Nc1nc(-c2ccccc2)cs1)c1ccccc1NS(=O)(=O)c1ccc(F)cc1	rCAG RNA binder 89 | rCAG bind conf 89 | dCAG dye counter 70
Nc1nc(-c2cc(O)ccc2[N+](=O)[O-])cc(-c2ccccc2)c1[N+](=O)[O-]	rCAG RNA binder 56.5 | rCAG bind conf 44.2 | dCAG dye counter 24.4
COc1ccccc1C(=O)Nc1ccc(S(=O)(=O)Nc2onc(C)c2C)cc1	none
C=CCc1cc(/C=C2/NC(=O)N(CC)C2=O)cc(OCC)c1OCc1ccc(C(=O)O)cc1	rCAG RNA binder 43 | rCAG bind conf 41 | dCAG dye counter 10
CC1(C(=O)NCc2ccccc2Br)CCN1Cc1ccc2ccccc2c1 (stereo not drawn)	none
CC#CCN1c2ccccc2[C@]23C[C@@H](C(=O)OC)N=C2NC(C(=O)OC)=C(C(=O)OC)[C@H]13	none
Cc1ccc(S(=O)(=O)Nc2ccc3cn[nH]c3c2)cc1C	none
COc1cccc(-c2cn(-c3cccc(C(F)(F)F)c3)c(=S)[nH]2)c1	none
Cn1ncc2c(Nc3cccc(Cl)c3)nc(Nc3cccc(Cl)c3)nc21	rCAG RNA binder 36 | rCAG bind conf inactive | dCAG dye counter 7.5
O=C(CCSCc1cccc(F)c1)NCc1ccc(F)cc1	none
COc1ccc(-n2c(SCC(=O)C(C)(C)C)nc3c(sc(=S)n3-c3ccccc3)c2=O)c(OC)c1	none
COc1cccc(/C=C2\SC(=O)N(CCC(=O)NC3CCS(=O)(=O)C3)C2=O)c1 (stereo not drawn)	none
O=[N+]([O-])c1ccc(Cl)c(S(=O)(=O)Nc2ccc(-c3ccc(N4CCCC4)nn3)cc2)c1	rCAG RNA binder 47 | rCAG bind conf 39 | dCAG dye counter 12
COc1ccc(CN(CC2CCC(C(=O)O)CC2)C(=S)Nc2ccc(C)c(Cl)c2)cc1 (stereo not drawn)	rCAG RNA binder 35 | rCAG bind conf inactive | dCAG dye counter 5.8
O=C(O)c1cccc(-n2c(O)c(C=C3N=c4ccccc4=N3)sc2=S)c1	rCAG RNA binder 81 | rCAG bind conf 64 | dCAG dye counter 22
COc1ccc(/C=C/c2ccc3ccccc3[n+]2C)cc1OC	none (no result: MsrA inh, HGIII-sPLA2 inh, rCAG RNA binder)
CC(/C=C1\SC(=S)N(c2ccc(C(=O)O)cc2)C1=O)=C\c1ccccc1	rCAG RNA binder 55.5 | rCAG bind conf 84.0 | dCAG dye counter 51.9
CCCNC(=O)C1(C)CCCN(Cc2noc(-c3c(C)noc3C)n2)C1 (stereo not drawn)	none
O=C(NCC(c1ccco1)N1CCc2ccccc2C1)c1ccc(Cl)cc1 (stereo not drawn)	none
Cc1ccc(C2(C(F)(F)F)NC(=O)N3C(=C2C#N)Nc2ccccc23)cc1 (stereo not drawn)	none
Cc1ccc(NC(=S)N(Cc2ccc(Cl)cc2)Cc2ccc(C(=O)O)cc2)cc1Cl	rCAG RNA binder 76 | rCAG bind conf 69 | dCAG dye counter 28 | dCAG dye DR inactive
Cn1ncc2c(Nc3ccc(Br)cc3)nc(Nc3ccc(Br)cc3)nc21	rCAG RNA binder 49 | rCAG bind conf inactive | dCAG dye counter 13
C[C@@H]1O[C@@H](n2c3ccc(Cl)cc3c3ccc4c5cc(Cl)ccc5[nH]c4c32)[C@H](O)[C@H](O)[C@H]1O	rCAG RNA binder 62 (no result: MsrA inh, bovine MsrA act) | rCAG bind conf 60 | dCAG dye counter 42
NC(=O)C1CCN(C(=O)Cc2ccc([N+](=O)[O-])cc2)CC1	none
COc1ccc(C(=O)Nc2ccc(S(=O)(=O)Nc3cnc4ccccc4n3)cc2)cc1	rCAG RNA binder 45.9 | rCAG bind conf inactive | dCAG dye counter 5.7
COc1ccc(NS(=O)(=O)c2ccc(O)c(NC(=O)c3ccc(S(=O)(=O)N4CCCC4)cc3)c2)cc1	rCAG RNA binder 74.0 | rCAG bind conf 49.8 | dCAG dye counter 17.6
CCOC(=O)C(=CNc1ccccc1N1CCOCC1)C(=O)OCC	none
Cc1ccc(C2(c3ccc(C)cc3)CC2C(=O)Nc2ccc([N+](=O)[O-])cc2O)cc1 (stereo not drawn)	rCAG RNA binder 66 | rCAG bind conf 62 | dCAG dye counter 29
Cc1cccc(C)c1OCC1CNC(=O)O1 (stereo not drawn)	none
O=C(CCc1nc(-c2ccc(F)cc2)no1)Nc1cccc(C(=O)NC2CC2)c1	none
N#Cc1c(N)nc2c(c1N)CC(=O)N2c1ccc(Cl)cc1	none (no result: MsrA inh, HGIII-sPLA2 inh, rCAG RNA binder)
Cc1ccc(NC(=O)c2ccccc2NS(=O)(=O)c2ccc(Cl)s2)cc1S(=O)(=O)N1CCOCC1	rCAG RNA binder 86.6 | rCAG bind conf 90.1 | dCAG dye counter 68.9
COc1ccc(C(=O)N/C(=C\c2ccccc2)C(=O)N2CCOCC2)cc1	none
CCOC(=O)/C(C#N)=C/c1cn(CCC(=O)O)nc1-c1cccc(Br)c1	none
O=C(NCCO)C(=O)c1c(-c2ccc(Cl)cc2)cc2ccccn12	none
C=CCNC(=O)/C(C#N)=C/c1cc(Br)ccc1OC	none
Cc1ccc(OCc2nnn(CC(=O)NS(=O)(=O)c3c(C)noc3C)c2-c2ccccc2)cc1	rCAG RNA binder 61.2 | rCAG bind conf 67.4 | dCAG dye counter 18.8
Cc1ccc(C)c(Sc2ccc(S(=O)(=O)Nc3ccc(C(=O)O)cc3)cc2)c1	rCAG RNA binder 38 | rCAG bind conf 41 | dCAG dye counter 11
Cc1c(Cl)cnc(NC(=O)COC(=O)c2ccc([N+](=O)[O-])s2)c1Cl	none
Cc1cc(-c2ccccc2)nc2c(Br)c(=O)[nH]n12	none
